Test results as given in PubChem BioAssay (NCATS).
“And” between values parts separate entries of the source, which are not always exact repeats. Identical values can stand only once. Results filed as inconclusive are left out. The source made the active and inactive calls. Calls come from the whole dose curve; as a rule, active = well fitted curve in the direction sought with a large enough effect; inconclusive = small, poorly fitted or top-dose-only effect, or another doubt; inactive = no such curve, though single readings can be large; an effect the other way counts as inactive or inconclusive.

Experiments:
[1] = system: HEK293; assay: Cytotoxic Profiling of Annotated Libraries Using Quantitative High-Throughput Screening (AID 1296008); conditions: Five cell lines viability, CellTiter-Glo ATP luminescence, 48-72 h; max response: stronger effect = lower value; note: nearly all actives have a fitted effect of over 60% in size
Summary of the method: (§1)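 Compounds were pin-transferred onto cells and incubated 48 or 72 hr at 37 degree Celsius, 95% humidity. CellTiter-Glo was added, plates sat 10 min at room temperature, then ATP-coupled luminescence was imaged as the viability read-out.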

[2] = system: HaCat; assay: as above; conditions: Five cell lines viability, CellTiter-Glo ATP luminescence, 48-72 h; max response: stronger effect = lower value
Summary of the method: as §1

[3] = system: KB-3-1; assay: as above; conditions: Five cell lines viability, CellTiter-Glo ATP luminescence, 48-72 h; max response: stronger effect = lower value
Summary of the method: as §1

[4] = system: NIH3T3; assay: as above; conditions: Five cell lines viability, CellTiter-Glo ATP luminescence, 48-72 h; max response: stronger effect = lower value
Summary of the method: as §1

[5] = system: MCC-13; assay: qHTS assay to identify novel small-molecules to repurpose for Merkel cell carcinoma treatment (AID 1296009); conditions: MCC and control cell lines, CellTiter-Glo viability, 72 h; series mostly up to 46 µM; note: nearly all actives have a fitted effect of over 60% in size
Summary of the method: (§2)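 qHTS format: cells treated with library compounds in DMSO across 8 (NPC) or 11 (MIPE) concentrations. Readout after 72 hr at 37 degree celsius was CellTiter-Glo luminescence.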

[6] = system: MCC-26; assay: as above; conditions: MCC and control cell lines, CellTiter-Glo viability, 72 h; series mostly up to 46 µM
Summary of the method: as §2

[7] = system: MKL-1; assay: as above; conditions: MCC and control cell lines, CellTiter-Glo viability, 72 h; series mostly up to 46 µM
Summary of the method: as §2

[8] = system: UISO; assay: as above; conditions: MCC and control cell lines, CellTiter-Glo viability, 72 h; series mostly up to 46 µM
Summary of the method: as §2

[9] = system: WaGa; assay: as above; conditions: MCC and control cell lines, CellTiter-Glo viability, 72 h; series mostly up to 46 µM
Summary of the method: as §2

[10] = system: C33A; assay: Primary qHTS to identify gynecologic anti-cancer compounds using libraries of approved drugs and bioactive compounds (AID 1345084); conditions: Gynecologic cancer cell panel viability, ATPlite luminescence, 48 h; series mostly up to 57.5 µM; note: nearly all actives have a fitted effect of over 55% in size
Summary of the method: (§3)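 Cells, 1,000 per well, were allowed to settle for 16 h at 37 C before compound addition. Five concentrations were tested for 48 h, and viability was read by ATPlite luminescence after 15 min at room temperature.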

[11] = system: CAOV3; assay: as above; conditions: Gynecologic cancer cell panel viability, ATPlite luminescence, 48 h; series mostly up to 57.5 µM
Summary of the method: as §3

[12] = system: CASKI; assay: as above; conditions: Gynecologic cancer cell panel viability, ATPlite luminescence, 48 h; series mostly up to 57.5 µM
Summary of the method: as §3

[13] = system: Es-2; assay: as above; conditions: Gynecologic cancer cell panel viability, ATPlite luminescence, 48 h; series mostly up to 57.5 µM
Summary of the method: as §3

[14] = system: HeLa; assay: as above; conditions: Gynecologic cancer cell panel viability, ATPlite luminescence, 48 h; series mostly up to 57.5 µM
Summary of the method: as §3

[15] = system: Hek293T; assay: as above; conditions: Gynecologic cancer cell panel viability, ATPlite luminescence, 48 h, control line for the selectivity index; series mostly up to 57.5 µM
Summary of the method: as §3

[16] = system: MKL-2; assay: qHTS assay to identify novel small-molecules to repurpose for Merkel cell carcinoma treatment (AID 1296009); conditions: MCC and control cell lines, CellTiter-Glo viability, 72 h; series mostly up to 46 µM; note: nearly all actives have a fitted effect of over 60% in size
Summary of the method: as §2

[17] = system: NIH3T3; assay: as above; conditions: MCC and control cell lines, CellTiter-Glo viability, 72 h; at 44.8 µM (top of the series) unless noted
Summary of the method: as §2

[18] = system: JEG-3; assay: Primary qHTS to identify gynecologic anti-cancer compounds using libraries of approved drugs and bioactive compounds (AID 1345084); conditions: Gynecologic cancer cell panel viability, ATPlite luminescence, 48 h; series mostly up to 57.5 µM; note: nearly all actives have a fitted effect of over 55% in size
Summary of the method: as §3

[19] = system: HACAT; assay: qHTS assay to identify novel small-molecules to repurpose for Merkel cell carcinoma treatment (AID 1296009); conditions: MCC and control cell lines, CellTiter-Glo viability, 72 h; series mostly up to 44.8 µM; note: nearly all actives have a fitted effect of over 60% in size
Summary of the method: as §2

[20] = system: HEK293T; assay: as above; conditions: MCC and control cell lines, CellTiter-Glo viability, 72 h; at 44.8 µM (top of the series) unless noted
Summary of the method: as §2
% is set by controls: 0 for no effect and ±100 for the full control effect; potency is the fitted concentration of half-maximal effect.

NC(=O)Nc1cc(-c2cccc(F)c2)sc1C(=O)N[C@H]1CCCNC1
active: Potency [1] 148 nM and 231 nM | Potency [2] 8.33 µM and 1.3 µM | Potency [3] 2.09 µM and 1.03 µM | Potency [4] 418 nM and 291 nM | Potency [5] 14800 nM | Potency [6] 11800 nM | Potency [7] 3320 nM | Potency [8] 4180 nM | Potency [9] 5260 nM | Potency [10] 1120 nM | Potency [11] 1580 nM | Potency [12] 1780 nM | Potency [13] 631 nM | Potency [14] 1780 nM | Potency [15] 1000 nM

Clc1cccc(-n2nnnc2NCc2ccccc2Oc2ccccn2)c1Cl
inactive: max response [1] -13.7% and -15.5% | max response [2] -3.03% and -4.47% | max response [3] -10.9% and -7.38% | outcome [4] | Potency [5] | Potency [7] | Potency [16] | outcome [17] | Potency [8] | Potency [9] | Potency [10] | Potency [11] | Potency [12] | Potency [13] | Potency [14] | Potency [15] | Potency [18]

Cc1[nH]nc2ccc(-c3cncc(OC[C@@H](N)Cc4ccccc4)c3)cc12
active: Potency [1] 209 nM and 651 nM | Potency [2] 1.32 µM and 411 nM | Potency [3] 332 nM | Potency [4] 3.72 µM and 7.31 µM | Potency [5] 4180 nM | Potency [6] 6620 nM | Potency [7] 1870 nM | Potency [16] 1660 nM | Potency [8] 833 nM | Potency [12] 6310 nM | Potency [13] 8910 nM | Potency [14] 2240 nM | Potency [15] 1780 nM | Potency [18] 10000 nM

COC(=O)Nc1ccc(-c2nc(N3CCOCC3)c3cnn(C4CCN(Cc5cccnc5)CC4)c3n2)cc1
active: Potency [1] 66.2 nM and 1.46 µM | Potency [2] 13.2 µM | Potency [3] 132 nM and 1.64 µM | Potency [4] 83.3 nM and 920 nM | Potency [5] 14800 nM | Potency [6] 8330 nM | Potency [8] 1870 nM | Potency [11] 8910 nM | Potency [13] 4470 nM | Potency [14] 25100 nM | Potency [15] 2240 nM

CC[C@@]1(O)C(=O)OCc2c1cc1n(c2=O)Cc2cc3cc(O)ccc3nc2-1
active: Potency [1] 73.1 nM and 148 nM | Potency [2] 116 nM and 743 nM | Potency [3] 517 nM and 1.05 µM | Potency [4] 1.46 µM and 662 nM | Potency [5] 118 nM | Potency [7] 37.2 nM | Potency [16] 264 nM | Potency [8] 74.3 nM | Potency [9] 18.7 nM | Potency [10] 794 nM | Potency [11] 355 nM | Potency [12] 398 nM | Potency [13] 355 nM | Potency [15] 1260 nM

CC(=O)c1c(C)c2cnc(Nc3ccc(N4CCNCC4)cn3)nc2n(C2CCCC2)c1=O
inactive: max response [1] -2.77% | max response [2] 1.14% | max response [3] -7.2% | max response [4] 3.53% | Potency [5] | Potency [6] | Potency [9] | activity change, negative = cytotoxicity [10] 9.39% [at 6.55 µM] | activity change, negative = cytotoxicity [11] 11.3% [at 6.55 µM] | activity change, negative = cytotoxicity [12] 12% [at 6.55 µM] | activity change, negative = cytotoxicity [13] 0.0946% [at 6.55 µM] | activity change, negative = cytotoxicity [14] -1.33% [at 6.55 µM] | activity change, negative = cytotoxicity [15] 25.4% [at 6.55 µM] | activity change, negative = cytotoxicity [18] -5.97% [at 6.55 µM]

CCOc1cc2ncc(C#N)c(Nc3ccc(F)c(Cl)c3)c2cc1NC(=O)C=CCN(C)C
active: Potency [1] 1.87 µM | Potency [2] 0.0166 µM | Potency [3] 5900 nM | Potency [4] 1.48 µM | Potency [5] 23500 nM | Potency [6] 14800 nM | Potency [7] 14800 nM | Potency [16] 14800 nM | Potency [8] 2640 nM | Potency [9] 9350 nM

Nc1nc(-c2nn(Cc3ccccc3F)c3ncccc23)nc(N)c1N1CCOCC1
inactive: max response [1] -2.05% | max response [2] -22.5% | max response [3] 6.89% | max response [4] -10.6% | Potency [5] | Potency [6] | Potency [7] | Potency [16] | Potency [8] | Potency [9]

COc1ccc2c(OCc3nnc4ccc(-c5ccccc5)nn34)ccnc2c1
inactive: outcome [1] | outcome [2] | max response [3] -1.11% and 9.78% | max response [4] -4.81% and -9.25% | Potency [19] | outcome [20] | Potency [5] | Potency [6] | Potency [7] | Potency [16] | Potency [8] | Potency [9] | Potency [10] | Potency [12] | Potency [13] | Potency [14] | Potency [15] | Potency [18]
